From PubChem BioAssay (NCI)
This is part of a sample that, as a whole, favours compounds with a hit. Of some 79,000 tested, about 15% had one in any assay. Activity calls are given as the source filed them. Cut-off read from the data, not from the text of the source: active = growth inhibition above about 70%; inactive = the rest.

Experiments:
[1] = NCI Yeast Anticancer Drug Screen. Data for the rad50 strain (AID 155);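 note: 0% = growth of vehicle-only cultures of the same strain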; settings: S. cerevisiae rad50 strain growth inhibition; at 50.0 µM; stronger effect = higher value
Summary of the method: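 A DNA repair-deficient yeast mutant serves as the test organism; compound-induced growth inhibition is calculated against vehicle-treated cells.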

[2] = NCI Yeast Anticancer Drug Screen. Data for the mec2-1 strain (AID 157); settings: S. cerevisiae mec2-1 strain, at 50.0 µM, stronger effect = higher value
Summary of the method: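 mec2-1 yeast strain, carrying an alteration in DNA damage repair or cell cycle control, was exposed to compounds; growth inhibition was measured relative to vehicle-treated controls.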

[3] = NCI Yeast Anticancer Drug Screen. Data for the sgs1 mgt1 strain (AID 161);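 note: 0% = growth of cultures given vehicle only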; settings: S. cerevisiae sgs1 mgt1 strain, at 50.0 µM, stronger effect = higher value
Summary of the method: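 Percent growth inhibition was derived by comparing compound-exposed mutant yeast with vehicle-exposed cultures. The strain carries alterations in DNA damage repair.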

[4] = NCI Yeast Anticancer Drug Screen. Data for the cln2 rad14 strain (AID 165);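 note: 0% = growth equal to vehicle treated cultures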; settings: S. cerevisiae cln2 rad14 strain, at 50.0 µM, stronger effect = higher value
Summary of the method: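 Yeast carrying cln2 and rad14 alterations (cell cycle control and DNA damage repair) were exposed to compounds. Growth inhibition was measured against vehicle-treated controls.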

[5] = NCI Yeast Anticancer Drug Screen. Data for the bub3 strain (AID 167); settings: S. cerevisiae bub3 mutant strain, at 50.0 µM, stronger effect = higher value
Summary of the method: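 Inhibition values come from growth of compound-treated mutant yeast normalised to vehicle-treated controls.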

[6] = NCI Yeast Anticancer Drug Screen. Data for the mlh1 rad18 strain (AID 175); settings: S. cerevisiae mlh1 rad18 strain growth inhibition; at 50.0 µM; stronger effect = higher value
Summary of the method: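 Growth inhibition of the yeast strain was measured after compound exposure and expressed relative to vehicle-treated controls. The strain carries defined defects in DNA damage repair.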

Measured: growth inhibition

CC(=O)Oc1ccc(CCN(C)C2CC3CCC2(C)C3(C)C)cc1OC(C)=O (stereo unspecified)
inactive: [1] 51.4% | [2] 21.4% | [3] 46.2% | [4] -11.2% | [5] 6.1% | [6] 41%

ClCCN(CCCl)c1ncnc2c1ncn2Cc1ccccc1
inactive: [1] 2.9% | [2] 17.4% | [3] 15.6% | [4] -12.6% | [5] -1.95% | [6] -0.4%

CSCCC(N)C(=O)O.[Pb] (stereo unspecified)
inactive: [1] -17.9% | [2] -10.3% | [3] 13.1% | [4] -40.4% | [5] -12.4% | [6] -20.2%

[Se]=[Hf]=[Se]
inactive: [1] 1.35% | [2] -24.7% | [3] -28.7% | [4] -8.6% | [5] -11.8% | [6] -26.6%

O=C1NC(=O)C(CCO)(c2ccccc2)C(=O)N1
inactive: [1] -21.6% | [2] -13% | [3] -4.4% | [4] -6.25% | [5] -11.7% | [6] -4.15%

CC([NH-])C(=O)O.[Cl][Pt][Cl] (stereo unspecified)
inactive: [1] -25.6% | [2] -9.6% | [3] -24.9% | [4] 7.55% | [5] -10.6% | [6] -9.55%

O=C(CCc1ccccc1)Nc1ccc(Cl)cc1C(=O)c1ccccc1
inactive: [1] -0.85% | [2] 20.2% | [3] 24.4% | [4] -26.2% | [5] 54.1% | [6] 28.6%

CCOP(=O)(OCC)Oc1c(Cl)c(Cl)c(O)c(Cl)c1Cl
inactive: [1] -23.1% | [2] -15.7% | [3] 4.2% | [4] -17.6% | [5] 6.4% | [6] -8.5%

c1ccc([As](c2ccccc2)c2ccccc2)cc1
inactive: [1] 0.75% | [2] -0.95% | [3] -7.9% | [4] -3.3% | [5] -3.95% | [6] 5.05%

CN1CN(c2ccccc2)C2(CCN(CCC3Oc4ccccc4O3)CC2)C1=O
inactive: [1] -22.4% | [2] 6.45% | [3] -0.4% | [4] -1.2% | [5] -1.35% | [6] 3.35%

Cc1cc(C)c(O)c(C)c1
inactive: [1] 10.2% | [2] -18.3% | [3] -5.45% | [4] 14.4% | [5] -5.25% | [6] 4.45%

CCOC(=O)COc1cc(Cl)c(S(=O)(=O)F)cc1Cl
active: [1] 98.8% | [2] 92.3% | [3] 97.3% | [4] 93.1% | [5] 98.3% | [6] 98%

O=c1[nH]c(=O)[nH]c(=O)[nH]1
inactive: [1] 25.6% | [2] -16.1% | [3] -12.9% | [4] -42.8% | [5] 1.1% | [6] 27.6%

CC(C)N1C(=O)NC(=O)C2(CCCC2)C1=O
inactive: [1] -2.15% | [2] 3.05% | [3] -1.5% | [4] -28.4% | [5] -12.6% | [6] -2.5%

[Cl][Ni][Cl].[NH-]CCN1CC1.[NH-]CCN1CC1
inactive: [1] -9.75% | [2] 19.4% | [3] 19.4% | [4] -26.4% | [5] -4.55% | [6] -5.75%

CCC1(O)N=C(c2ccccc2)c2ccccc2-n2cccc21 (stereo unspecified)
inactive: [1] 1.7% | [2] 4.25% | [3] 8.65% | [4] 0.55% | [5] 2.2% | [6] 6.5%

CC(=O)CCC(=O)O.[Ni]
inactive: [1] -37.5% | [2] 0.2% | [3] -7.45% | [4] -27.4% | [5] -7.65% | [6] 1.9%

[C-]#[O+].[Cl][Ru]([Cl])([Cl])([Cl])[Cl]
inactive: [1] -7.05% | [2] -8.95% | [3] 35% | [4] -6.75% | [5] 11.3% | [6] 1.9%

CN(C)c1ccc(/C=C/C=C\C2=CC(=C\C=C/C=C3C=CC(=[N+](C)C)C=C3)/Sc3ccccc32)cc1
inactive: [1] -36.4% | [2] -45.9% | [3] -63.7% | [4] -29.6% | [5] -27.4% | [6] -55.3%

NC(=O)CI
inactive: [1] 30.8% | [2] 27.1% | [3] 38.1% | [4] 13.8% | [5] 18.5% | [6] 17.1%

CC1(C)N=C(N)N=C(N)N1c1ccc(CCC(=O)Nc2ccc(S(=O)(=O)F)cc2)cc1
inactive: [1] 27.6% | [4] -28.8% | [5] -0.55% | [6] 54.1%
active: [2] 87.3% | [3] 76.8%
